# Screens deposited in PubChem by several laboratories.
# Fh CTSL1 inh: counter-screen for PFM18AAP inhibitors: inhibitors of F. hepatica cathepsin L1 | recombinant F. hepatica cathepsin L1, Z-Leu-Arg-MCA fluorescence | inhibition, % at 5.96 µM | hit rate 0.49% among 300,000 | AID 1906;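 active means inhibition above the mean of all tested compounds plus 3 SD, set per screening campaign, cut at about 17% in these data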;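 further: 0% = plate median of test compound wells and 100% = 1 µM Z-Phe-Ala-diazomethylketone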
# NALP1 inh: inhibitors of NALP1 inflammasome in yeast | hit rate 0.61% among 280,000 | S. cerevisiae NALP1/ASC/caspase-1 growth, X-gal OD620, 72 h | inhibition, % at 10 µM; in the data active means inhibition mostly above about 24%, no sharp cut-off; inactive means mostly below about 32%
# A3G deaminase: inhibitors of human APOBEC3G DNA deaminase; hit rate 0.28% among 330,000; recombinant A3G, ssDNA deamination FAM/TAMRA fluorescence; inhibition, % at 20 µM; Q9HC16; AID 493012;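 active means inhibition of at least 40% at 20 µM, with no more than 30% in the related APOBEC3A deaminase screen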;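 further: plate controls were DMSO wells with A3G for no effect and wells lacking A3G enzyme for full effect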
# Target sequence (Q9HC16 whole entry, looked up): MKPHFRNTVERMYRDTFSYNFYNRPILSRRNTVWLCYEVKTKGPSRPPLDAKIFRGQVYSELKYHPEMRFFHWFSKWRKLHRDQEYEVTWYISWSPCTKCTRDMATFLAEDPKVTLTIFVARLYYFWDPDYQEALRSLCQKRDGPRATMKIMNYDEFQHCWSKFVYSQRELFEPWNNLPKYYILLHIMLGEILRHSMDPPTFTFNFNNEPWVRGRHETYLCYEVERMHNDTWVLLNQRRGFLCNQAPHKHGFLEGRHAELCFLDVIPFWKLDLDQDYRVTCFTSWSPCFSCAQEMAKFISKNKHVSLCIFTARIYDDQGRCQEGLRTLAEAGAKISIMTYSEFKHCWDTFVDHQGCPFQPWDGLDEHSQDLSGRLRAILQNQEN
# A3A deaminase: blocks human APOBEC3A ssDNA deamination; P31941; recombinant A3A, FAM/TAMRA ssDNA deamination fluorescence; inhibition, % at 20 µM; hit rate 0.41% among 330,000;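 active means at least 40% inhibition at 20 µM here, with at most 30% in a related deaminase screen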;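 further: plate controls were A3A with DMSO for no effect and wells lacking A3A enzyme for full effect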
# Target sequence (P31941 whole entry, looked up): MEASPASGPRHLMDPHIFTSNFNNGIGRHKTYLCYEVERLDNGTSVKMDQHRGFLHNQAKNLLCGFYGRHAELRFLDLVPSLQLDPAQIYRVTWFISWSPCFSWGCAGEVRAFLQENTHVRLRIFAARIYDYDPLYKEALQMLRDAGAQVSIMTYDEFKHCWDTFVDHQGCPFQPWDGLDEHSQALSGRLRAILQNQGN
# sPLA2-III inh: Blocks human group III sPLA2 activity; Q9NZ20; QFRET BODIPY PC-A2 liposome hydrolysis, fluorescence; inhibition, % at 12.2 µM; hit rate 0.56% among 370,000; AID 743126;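 active means inhibition above mean plus 3 SD of compounds lying within the high and low control bounds, cut at about 19% in these data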;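 further: 0% = median of test compound wells and 100% = no enzyme DMSO wells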
# Starred values were filed as active, the others as inactive; / = no result given. Sampled rows, rich in hits. Any-hit rate of the full collection: about 2%.
SMILES,Fh CTSL1 inh,NALP1 inh,A3G deaminase,A3A deaminase,sPLA2-III inh
CC(C)c1ccc(NC(=O)C2CCN(C(=O)[C@@H]3Cc4ccccc4CN3)CC2)cc1,3,32*,-4,-5,-13
O=C(NC(=S)Nc1ccccc1N1CCCC1)c1ccco1,21*,2,-2,0,1
COc1ccc(C2C(C(=O)Nc3cc(OC)c(OC)c(OC)c3)CCC(=O)N2c2ccc(OC)cc2)cc1 (stereo not given),/,/,/,/,-3
CC1=CCC[C@@H]2[C@@](C)(CC/C(C)=C/C(=O)O)[C@H](C)CC[C@@]12C,-1,44*,-11,-1,-4
Cc1sc(N)nc1-c1ccc(Oc2ccccc2)cc1,4,95*,0,-7,1
CCOc1cc(NC(=O)CCl)c(OCC)cc1NC(=O)CCl,88*,/,-4,-4,3
CC1CCCN(CCCOc2ccc(Cl)cc2Br)C1 (stereo not given),2,50*,-7,-5,-2
CC(C)CCNC(=O)C1COC(O)(C(Cc2ccccc2)NC(=O)[C@@H](NC(=O)OCc2ccccc2)C(C)C)CN1 (stereo not given in full),/,/,/,/,-1
C[C@@H]1CN([C@@H](C)CO)C(=O)CCCn2cc(nn2)CO[C@H]1CN(C)C(=O)Nc1ccc(N2CCN(C)CC2)cc1,/,/,/,/,9
O=C(NNc1c2ccccc2nc2ccccc12)c1ccccc1Cl,18*,14,-6,4,-1
S=c1sc2c(N3CCN(Cc4ccccc4)CC3)ncnc2n1-c1ccccc1,-1,5,1,-4,-3
Cc1ccc(C)c(NC(=S)NCc2ccccc2)c1,-1,-24,-9,-6,13
Cc1cc(C(=O)O[C@@H]2CCC[C@@]3(C(=O)N(Cc4ccccc4)c4ccccc43)[C@H]2NC(=O)CCc2ccccc2)no1,/,/,/,/,5
COc1ccc(OC)c(-n2c(-c3ccccc3)n[nH]c2=S)c1,0,-12,22,-3,16
O=C(Nc1ccc(Cl)c(Cl)c1)Oc1ccc(NC(=O)c2ccco2)cc1,-1,100*,-8,-2,-6
N#C/C(=C\c1ccc([N+](=O)[O-])o1)c1nc2ccccc2[nH]1,5,101*,1,2,4
COc1cc(OC)cc(C(=O)N[C@H](C(=O)OCC(=O)c2ccc(F)cc2)C(C)C)c1,18*,0,-15,-6,-24
O=C(Nc1ccc(F)cc1F)C1CCN(c2nnc(-n3cccc3)s2)CC1,/,/,/,/,-3
CCC(NC(=O)c1ccc2c(ccn2Cc2cccc(-c3ccc(C(=O)O)cc3)c2)c1)c1ccccc1 (stereo not given),/,/,/,/,-27
C[C@H](CO)N1C[C@H](C)[C@H](CN(C)C(=O)Nc2ccc(N3CCCCC3)cc2)OCc2cnnn2CCCC1=O,/,/,/,/,1
COC(=O)c1scc(C)c1N/N=C(\C)c1ccc(F)cc1,-1,42*,-8,-2,4
O=S1(=O)c2ccc(N3CCN(Cc4ccccc4F)CC3)cc2Oc2ccccc2CN1Cc1cn(Cc2ccccc2C(F)(F)F)nn1,/,/,/,/,4
COc1ccc(CC(=O)Nc2ccc(OC)nc2)cc1,-4,6,-5,-3,6
Cc1ccc(/C=N/n2c(-c3ccccn3)n[nH]c2=S)o1,-4,13,31,-1,-2
CCOC(=O)c1c(CN2CCN(C)CC2)n(-c2ccccc2)c2cc(Br)c(O)cc12,3,12,-3,-1,-65
SMILES,Fh CTSL1 inh,NALP1 inh,A3G deaminase,A3A deaminase,sPLA2-III inh
CN(C)NC1=CC(=[N+]2CCCC2)CC(C)(C)C1,1,3,0,19,7
C=CCN1C(=O)[C@@H](CC(=O)NCCC(C)C)[C@]2(C(=O)OCC)CCCCC/C=C/12,/,/,/,/,1
COc1ccc(OCCCN(C)Cc2ccccc2)cc1,3,38*,-10,-4,-7
Cc1ccc(S(=O)(=O)N(CC(=O)N2CCCCCC2)c2ccccc2)cc1,0,-13,-2,2,-2
O=S1(=O)CC2c3ccc(F)cc3CN2CN1CCc1ccccc1 (stereo not given),/,/,/,/,3
O=C(CCl)N(CCc1ccccc1)CCc1ccccc1,39*,2,-5,2,-4
COc1cccc(C=O)c1OCCCOc1cccc2cccnc12,-1,29*,15,-3,11
O=C(CSc1nnc(-c2cccnc2)n1-c1ccccc1)c1ccccc1Cl,/,/,/,/,-28
Cc1ccc2c(c1)Oc1ccc(NC(=O)CCl)cc1C(=O)N2,52*,12,-3,1,2
COC(=O)c1c(N)sc(C(=O)N2CCOCC2)c1C,3,0,-2,0,0
COc1ccc(/C=N/NS(=O)(=O)c2ccc(F)cc2)cc1CN1CCSCC1,2,30*,-5,-5,2
CCOC(=O)c1sc(N/N=C/c2cccc(C)c2)nc1C,7,0,-12,-5,0
Cc1ccc(C(C[N+](=O)[O-])c2c(-c3ccccc3O)[nH][nH]c2=O)cc1 (stereo not given),4,114*,-3,1,-18
Cc1cc(C)nc(N2CCC(C(=O)Nc3ccc(Oc4ccccc4)cc3)CC2)n1,-2,44,-8,-1,0
O=C(O)CCC1c2cc3c4cc2OC2Oc5cc6c(cc51)C(CCC(=O)O)c1cc5c7cc1OC(O6)c1cc6cc(c1)Oc1cc(cc(C(=O)O)c1)Oc1cc8cc(c1)C(Oc1cc(c(cc1C5CCC(=O)O)C3CCC(=O)O)OC(O4)c1cc(cc(c1)Oc1cc(cc(C(=O)O)c1)O8)Oc1cc(cc(C(=O)O)c1)Oc1cc(cc2c1)Oc1cc(cc(C(=O)O)c1)O6)O7 (stereo not given),22*,/,82,98,/
CC1=C2NC(N)=[N+](Cc3ccc4c(c3)OCO4)CC2NOC1 (stereo not given),/,/,/,/,0
O=C(COc1ccccc1Cc1ccccc1)NCCCN1CCOCC1,20*,/,-2,4,1
O=C(N/C(=C/c1ccccc1)C(=O)N1CCCCC1)c1ccccc1,1,8,-6,-1,1
O=C1NC2(CCCCC2)NN1c1ccccc1,2,20,-3,2,4
COc1cccc(C(=O)NC(=S)Nc2ccccc2N2CCCC2)c1,23*,-17,-6,-4,9
CCc1ccc(NC(=O)c2ccc3nc(N)sc3c2)cc1,3,40*,-4,-1,-8
COc1ccccc1/C=N/NC(=O)c1ccc(CN2C(=O)c3cccc4cccc2c34)cc1,18*,/,2,10,-4
Cc1cccc(C)c1-n1nnnc1C(C)(C)N1CCN(N=O)CC1,1,37*,-9,-5,0
COc1ccccc1Nc1n[nH]c(=S)s1,4,-18,57*,-1,11
N#C/C(=N\Nc1cccc([N+](=O)[O-])c1)C(=O)c1ccc(Br)cc1,2,-2,-6,2,-32
CC(C)C[C@H](NC1(C(=O)NC2CCCCC2)CCN(C(=O)OC(C)(C)C)CC1)C(=O)NCCc1c[nH]c2ccccc12,/,/,/,/,-78
